Among the data in PubChem BioAssay (NCI) are growth values, retold here.

Compounds without any hit were thinned out: in the full panel of roughly 83,000, 20% have a hit.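 Note: values are percent growth. 100 is the growth of untreated cells, values between 100 and 0 indicate rising inhibition; between -100 and 0 indicates cell death.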 The source made the active and inactive calls. The calls were made as follows: active = growth percent below 10; inactive = the rest.

This assay has as its system SNB-75 CNS. The experiment in a line: NCI-60 one-dose screen, 48 h (100 = growth as untreated, 0 = no growth, -100 = all killed). The note with it: 10 µM unless noted.
As for `CC(C)(C)c1ccc(OCCCCCCCN2CCNCC2)cc1`, the growth was 51.8% (inactive). On to `O=Cc1nc2ccccc2[nH]1`, for which the growth is 80% (inactive). Then `C[C@]12CC[C@@H]3c4ccc(O)cc4CC[C@H]3[C@@H]1C[C@H](O)[C@@H]2O`, with 82% (inactive); and `Cn1c(=O)c2c(ncn2CCC(=O)Nc2ccc(F)cc2)n(C)c1=O`, with 91.5% (inactive). Then `CN(C)CCCCC(C(=O)CBr)(c1ccccc1)c1ccccc1`, with 46% (inactive); and `C[C@@H]1CCCCCCCCC[C@H](O)C(=O)C[C@@H](SC[C@@H](O)C(=O)O)C(=O)O1`, with 95.2% (inactive). Then `O=C(N/N=C/c1ccccc1SSc1ccccc1/C=N/NC(=O)c1ccccc1)c1ccccc1`, with 65.8% (inactive). In the case of `CC/C=C\C[C@H]1CC=C2C(=O)C=C[C@@H]2CC=CCCCC(=O)O[C@@H](CCCCC)CC=C2C(=O)C=C[C@@H]2CC=CCCCC(=O)O[C@@H](CCCCC)CC=C2C(=O)C=C[C@@H]2CC=CCCCC(=O)O[C@@H](CCCCC)CC=C2C(=O)C=C[C@@H]2CC=CCCCC(=O)O1`, the growth was 65.2% [7.9 µM] (inactive). In the case of `COc1ccc(NC(=S)N/N=C/c2ccccc2SSCCC(=O)OC[C@H]2O[C@H](O)[C@H](O)[C@@H](O)[C@@H]2O)cc1` it was 86.3% (inactive); in that of `Fc1ccc(Nc2nnc(-c3ccc(Cl)cc3)o2)cc1`, 102% (inactive). For the molecule `COC(=O)[C@]12CC[C@@H](C)[C@H](C)[C@@H]1C1=CC[C@@H]3[C@@](C)(CC#N)C4=C(C[C@@]3(C)[C@]1(C)CC2)OC[C@]4(C)C=O`, the growth was 19.3% (inactive).

Consider `COc1ccc(/C=C/C(=O)NCC(C)O)cc1` (centres undefined), for which the growth is 84.7% (inactive). Then `COc1cnc2c(c1)C(=O)c1c-2n(CCCNC(C)C)c(=O)c2cc([N+](=O)[O-])ccc12`, with -79.2% (active); and `Cn1cc(-c2csc(-c3cn(CCNC(=O)OC(C)(C)C)c4ccc(F)cc34)n2)c2cccnc21`, with 86.3% (inactive). Then `NCCn1cc(-c2nc(-c3c[nH]c4ncccc34)cs2)c2cc(F)ccc21`, with 64.2% (inactive); and `Cc1cc(N2CCCCC2)nc(N(CCNc2ccnc3cc(Cl)ccc23)Cc2ccco2)n1`, with 43.9% (inactive); and `Fc1ccc(Nc2nc(Nc3ccc(-c4nc5ccccc5[nH]4)cc3)nc(N3CCCC3)n2)cc1`, with 65.4% (inactive). For `Brc1ccc2c(c1)c(-c1nc(-c3c[nH]c4ncccc34)cs1)cn2CCCN1CCCCC1`, the growth is 67.6% (inactive). As for `O=C1CNCCN1`, the growth was 92.6% (inactive). Then `COC(=O)[C@]12CC[C@@H](C)[C@H](C)[C@@H]1C1=CC[C@@H]3[C@@]4(C)CC(=O)[C@H](OC(=O)c5ccco5)[C@@]5(C)COC(=C45)C[C@@]3(C)[C@]1(C)CC2`, with 41.7% (inactive); and `NCCn1cc(-c2nc(-c3c[nH]c4ncccc34)cs2)c2cc(Br)ccc21`, with 72.7% (inactive); and `Cc1cc(N2CCCCC2)nc(N(CCCNc2ccnc3cc(Cl)ccc23)Cc2ccco2)n1`, with 54.3% (inactive). In the case of `CCCCC[C@H]1CC=C2C(=O)C=C[C@@H]2CC=CCCCC(=O)O[C@@H](CCCCC)CC=C2C(=O)C=C[C@@H]2CC=CCCCC(=O)O[C@@H](CCCCC)CC=C2C(=O)C=C[C@@H]2CC=CCCCC(=O)O1` it was 48.7% [8.75 µM] (inactive); in that of `CCC(CC)C(=O)OC(C)COc1ccc(C(C)(C)C)cc1` (centres undefined), 94.8% (inactive). In the case of `CC/C(=N/NC(N)=O)c1ccccc1` it was 98% (inactive); in that of `N#CC1=C(N)Oc2c(sc3c(F)cccc23)C1c1ccc(Cl)cc1` (centres undefined), 13.8% (inactive). `CCCCC[C@H]1C/C=C2/C(=O)C(Cl)=C[C@@H]2C/C=C\CCCC(=O)O[C@@H](CCCCC)C/C=C2/C(=O)C(Cl)=C[C@@H]2C/C=C\CCCC(=O)O1`: the growth was 11.9% (inactive).

`c1ccc(-c2nc(Nc3ccc(-c4nc5ccccc5[nH]4)cc3)nc(N3CCOCC3)n2)cc1`: the growth was -89.6% (active). Then `Fc1ccc2c(c1)c(-c1nc(-c3c[nH]c4ncccc34)cs1)cn2CCCN1CCCCC1`, with 64% (inactive); and `CN(C)c1ccc(N=C2C=CC(=O)C=C2)cc1`, with 77.6% (inactive); and `Cc1ccncc1C(=O)O`, with 86.6% (inactive). As to `COc1cc2ncnc(Nc3ccc(Oc4ccnc(C)c4)c(C)c3)c2cc1NC(=O)CC1CCSS1` (centres undefined), the growth is -3.3% (active). Then `O=C1Nc2ccccc2/C1=C/c1cn(CCCn2c3ccccc3c(=O)c3ccccc32)c2ccccc12`, with 69.7% (inactive); and `CCCCC[C@H]1CC=C2C(=O)C(Cl)=C[C@@H]2CC=CCCCC(=O)O[C@@H](CCCCC)CC=C2C(=O)C(Cl)=C[C@@H]2CC=CCCCC(=O)O[C@@H](CCCCC)CC=C2C(=O)C(Cl)=C[C@@H]2CC=CCCCC(=O)O1`, with 106% [8 µM] (inactive).
